Screening data deposited in PubChem by National Center for Advancing Translational Sciences (NCATS).
B2AR arrestin: recruits beta-arrestin to the human beta2-adrenergic receptor; beta-arrestin recruitment to beta2AR, cell-based reporter; Potency, µM (doses to about 46.1 µM), inactives show top-dose activation, actives largely listed as activators; 330,000 tested, 0.02% active;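 note: potency is the fitted concentration of half-maximal effect; 0% = DMSO controls and full agonism = EC100 isoproterenol or metaproterenol; nearly all actives have a fitted effect of over 65% in size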
Target sequence (P07550 whole entry, looked up): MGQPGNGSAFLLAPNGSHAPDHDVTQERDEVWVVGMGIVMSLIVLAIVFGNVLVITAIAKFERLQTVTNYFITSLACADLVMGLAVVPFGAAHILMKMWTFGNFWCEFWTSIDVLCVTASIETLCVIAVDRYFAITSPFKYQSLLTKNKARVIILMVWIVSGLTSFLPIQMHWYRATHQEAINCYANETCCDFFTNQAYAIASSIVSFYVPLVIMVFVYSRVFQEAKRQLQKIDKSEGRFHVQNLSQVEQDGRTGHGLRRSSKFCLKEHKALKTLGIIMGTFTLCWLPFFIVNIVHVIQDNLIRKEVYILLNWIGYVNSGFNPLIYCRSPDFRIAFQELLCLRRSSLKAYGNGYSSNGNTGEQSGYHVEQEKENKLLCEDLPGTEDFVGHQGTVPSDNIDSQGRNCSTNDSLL
PTHR1 agonist: activates the human parathyroid hormone receptor PTHR1. Potency, µM (doses to about 115 µM), without a hit: at the highest dose activation, hits mostly activators. 410,000 tested, 0.075% active. HEK293 GP2 PTHR1 cells, GloSensor cAMP luminescence, 1 h. AID 743266. Q03431; note: potency is the fitted concentration of half-maximal effect; nearly all actives have a fitted effect of over 55% in size
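HEK-293-derived GP2 cells expressing PTHR1 and a GloSensor cAMP reporter, 3,000/well, plated overnight, given luciferin plus IBMX (each 0.5 mM as added) for 1 h at 37 °C, then compound for 1 h at 37 °C. Luminescence was read after 15 min at room temperature.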
DRD3 antagonist: blocks the human D3 dopamine receptor | P35462 | D3R cells, DiscoveRx beta-arrestin luminescence, antagonist mode; active compounds read low | max response, negative = inhibition, % | 360,000 tested, 2.5% active; in the data active = max response below about -50%; inconclusive = no clear call, values can overlap the other calls; note: % is set by controls: 0 for no effect and ±100 for the full control effect
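Cells plated overnight at 1500 cells/well, then exposed to library compounds with dopamine controls for 90 minutes at 37 degrees C. DiscoveRx reagent added for 30–60 minutes at room temperature; luminescence read, quantitative HTS format.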
RGS4 inhibitor: inhibitors of human regulator of G protein signaling 4. Transcreener GDP fluorescence polarization, RGS4-accelerated GTP hydrolysis. Potency, µM (doses to about 114 µM), without a hit: at the top dose activity change, negative = inhibition, most hits filed as inhibitors. 390,000 tested, 0.039% active. AID 504845; note: potency is the fitted concentration of half-maximal effect; % is set by controls: 0 for no effect and ±100 for the full control effect; nearly all actives have a fitted effect of over 75% in size
Target sequence (P49798 whole entry, looked up): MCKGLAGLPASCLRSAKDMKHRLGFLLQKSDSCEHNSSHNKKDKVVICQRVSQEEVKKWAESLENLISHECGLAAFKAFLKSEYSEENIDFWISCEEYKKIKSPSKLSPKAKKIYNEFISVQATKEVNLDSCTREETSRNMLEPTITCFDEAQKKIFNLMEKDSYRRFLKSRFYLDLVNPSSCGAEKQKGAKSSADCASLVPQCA
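MLSMR compounds (23 nl, pin-transferred) preincubated 10 min at room temperature with a 500nM (2x) first reagent, then RGS4 at 900nM (2x) plus Transcreener GDP mix added; fluorescence polarization (620/688 nm) read before and after 90 min at 30 °C.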
BRCA1 expr act: activators of BRCA1 expression. MCF7-BRCA1-FFLuc reporter, luminescence, 48 h; response scale: scaled: vehicle 0%, 10 µM genistein 100%. AID 624202. 380,000 tested, 1.1% active. Potency, µM (top dose mostly 46.1 µM), inactives show at the highest dose activation, most hits filed as activators; note: potency is the fitted concentration of half-maximal effect; nearly all actives have a fitted effect of over 80% in size
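Using MCF7 cells harboring a BRCA1 firefly luciferase reporter, plated 2 h before compound pinning, the screen measured luminescence after 48 h incubation. Responses were normalized to DMSO and 10 microM genistein, then fitted for concentration-effect.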
D3 ag: D3 dopamine receptor (human) agonism; max activation, %; P35462; 410,000 tested, 0.58% active; D3R DiscoveRx beta-arrestin cells, luminescence, 90 min; in the data active = max activation above about 30%; note: 0% is about no effect
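Agonist-mode cell screen: cells plated at 1500/well and incubated overnight at 37 °C, then exposed to library compounds for 90 min at 37 °C. Detection reagent was added for 30–60 min at room temperature, and luminescence was read.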
Active calls of the source: *; i = inactive; u = inconclusive; x = no result given; ! = not confirmed by another sample; [ ] = another dose, or the depositor's remark. Shown are actives, neighbours in structure and some others; about 3.7% of the full set was active somewhere. Unless noted, calls come from the whole dose curve; as a rule, active = well fitted curve in the direction sought with a large enough effect; inconclusive = small, poorly fitted or top-dose-only effect, or another doubt; inactive = no such curve, though single readings can be large; an effect the other way counts as inactive or inconclusive.

SMILES | B2AR arrestin | PTHR1 agonist | DRD3 antagonist | RGS4 inhibitor | BRCA1 expr act | D3 ag
COc1ccc(NC(=O)c2coc3ccccc23)cc1OC | 0% | -7%[57.5 µM] | -67* | -16% | 10µM* | -13
O=c1c(Cl)c(Cl)cnn1-c1ccccc1 | 0% | -89% | u | -1%[11.4 µM] | -90% | -6
O=C1c2ccccc2C(=O)N1CCc1c[nH]c2ccccc12 | 0% | -46% | -5 | 3%[56.9 µM] | 2.2µM* | 1
COc1ccc(NC(=O)C(OC(=O)c2cnccn2)c2ccccc2)cc1Cl (stereo not drawn) | 3% | i | -22 | 9% | 42% | 0
COc1ccc(C(=O)N2c3nc(-c4ccco4)nn3C3(CCCCC3)[C@@H]3CCCC[C@@H]32)cc1OC | x | i | x | -34% | x | 3
COc1ccc(C(=O)OCC(=O)N2CCCC2=O)c(OC)c1 | 0% | -38% | -56* | 19% | 1% | 2
Cc1ccc(Cl)cc1N1CCN(CC(O)COC(C)C)CC1 (stereo not drawn) | 0% | i | -79* | 21% | 6% | -14
CCOc1ccccc1NC(=O)CN1CCC(C(=O)c2ccc(F)cc2)CC1 | -1% | -26% | u | -16% | -33% | -27
Cc1ccc(-c2csc3nc4cc(C(N)=O)ccc4c(=O)n23)cc1 | -1% | -9% | -61* | u | 0% | 1
Cc1csc(=O)n1CCC(=O)OCC(=O)Nc1cc([N+](=O)[O-])ccc1Cl | 0% | 3% | -14 | -24% | 9% | -19
CN(C)c1cccc(NC(=O)c2cccc3ccccc23)c1 | 0% | -18% | -19 | -14% | -40% | -22
CCOc1ccc(NC(=O)NCCN2CCN(c3ccccc3F)CC2)cc1 | 0% | -4% | -69* | 15% | -1% | 8
CC(CCN1CCN(c2ccc(F)cc2)CC1)c1ccccc1 (stereo not drawn) | 2% | -3% | -76* | -14% | -23% | -34
O=C(C1=C[C@@H](c2csc3ccccc23)C[C@@H](OCc2ccc(CO)cc2)O1)N1CCN(Cc2ccc3c(c2)OCO3)CC1 | 0% | -5% | u | -11% | -53% | -18
C/C(Sc1nnc(Cc2ccccc2)o1)=C(\O)c1ccccc1 | x | -18% | 14 | -2% | -36% | 0
Cc1onc(-c2c(Cl)cccc2Cl)c1/C(N)=N/OC(=O)C(C)(C)C | -1% | -6% | -12 | 1% | -2% | 36*
COc1cccc(OC)c1OCC(C)CNCC1CCCO1 (stereo not drawn) | 0% | u | -67* | 2% | 3% | -18
N#Cc1ccc(N2Cc3ccccc3C2=NC(=O)c2cccnc2Cl)cc1 | u | i | -18 | 10% | 13µM* | -13
O=C1NC[C@@H](c2ccccc2)OC(=O)[C@H](Cc2ccc(F)cc2)C/C=C\C[C@@H]1CC(=O)N(CCO)Cc1ccccc1 | -2% | i | -67* | 27% | -54% | -34
CC1=C(C(=O)N2CCCCCC2)CC(CC(=O)NCCCN(C)C)C(=O)N1Cc1ccc(C(C)(C)C)cc1 (stereo not drawn) | x | -12%[57.5 µM] | x | x | x | x
O=C(Nc1ccccc1Cl)C1CCN(Cc2cnn(-c3ccccc3)c2-n2cccc2)CC1 | 0% | -8% | -80* | -15% | -47% | 3
CCC1CCCCN1c1nc(-c2cccc(OC)c2O)nc2ccccc12 (stereo not drawn) | 1% | -38%[57.5 µM] | 28 | 4% | -25% | 31*
O=C(Nc1ccc2c(c1)oc1ccccc12)N1CCOCC1 | -1% | -3%[57.5 µM] | 24 | -13% | 6.3µM* | 0
CCCCCCCCNS(=O)(=O)CCNCc1ccccc1 | x | i | -18 | -16% | 8% | 5
Cc1ccc(Cl)cc1NC(=O)c1cc(S(=O)(=O)N2CCCCCC2)cn1C | x | -7% | x | 2% | 6% | -15
SMILES | B2AR arrestin | PTHR1 agonist | DRD3 antagonist | RGS4 inhibitor | BRCA1 expr act | D3 ag
CC1Cc2ccccc2N1CC(=O)Nc1ccc2c(c1)OCCCO2 (stereo not drawn) | -1% | -38% | -1 | 9% | -17% | 67*
COc1ccc(CC(=O)Oc2ccc(C)cc2Br)cc1OC | -1% | -25% | 7 | 15% | -18% | 3
CS(=O)(=O)c1ccc(S(=O)CC(=O)Oc2ccc(Cl)cc2)c([N+](=O)[O-])c1 (stereo not drawn) | -1% | -37% | -102* | u | -50% | -16
Cc1ccc(S(=O)(=O)NCCCN2CCCC2)cc1 | 0% | i | -53* | -1% | 0% | -17
Cc1ccc(-c2onc3ccc(C(=O)O)cc23)cc1 | -1% | i | -10 | -1% | -3% | -6
O=C1c2ccccc2C(c2nnnn2-c2ccc3c(c2)OCCO3)N1CCCN1CCOCC1 (stereo not drawn) | x | -8% | u | x | 0% | -8
Cc1cccc(-c2n[nH]c(=S)n2-c2ccccc2)c1[N+](=O)[O-] | -1% | i | -20 | -18% | -7% | 3
COc1cc2c(NC3CCN(C)CC3)nc(N3CCCN(C)CC3)nc2cc1OCCCCCCN(C)C | x | x | x | x | -37% | x
N#CCCN(C(=O)COC(=O)CCc1nc2ccccc2c(=O)[nH]1)c1ccccc1F | 0% | -9% | -21 | 10% | 24% | -1
CNC[C@H](O)c1cccc(O)c1 | x | u | -14 | -9%[56.9 µM] | 12% | 45*!
COc1ccc(S(=O)(=O)N2CCN(C(=O)c3ccc([N+](=O)[O-])o3)CC2)cc1 | 0% | i | 0 | 1% | -71% | 2
C(=C\c1ccccc1)/CN1CCN(C(c2cc3ccccc3o2)c2nnnn2C2CCCC2)CC1 (stereo not drawn) | x | -2% | -98* | x | 7% | -9
CCN(CC)CC(=O)Nc1scc2c1c(=O)oc1ccccc12 | -1% | i | 4 | 5% | 11µM* | 23
COC(=O)Cc1ccc(OC2(C)CCN(Cc3csc4ccccc34)C2)cc1 (stereo not drawn) | x | -18% | -86* | x | 6% | -25
c1cc2c(cc1Cn1cnnn1)OCO2 | -1% | i | -57* | -6% | 13% | -7
C=CCc1c(C)nc(C)nc1N/N=C/c1ccccc1O | 0% | -15% | -113* | 47% | -67% | -21
NC(=O)COC(=O)c1ccccc1OCC(=O)Nc1ccc(Br)cc1 | x | x | x | x | -6% | x
CN(C)C(=O)c1ccc(NC(=O)COC(=O)CCN=C2NS(=O)(=O)c3ccccc32)cc1 | x | -16% | 10 | 14% | 0% | 1
COc1ccc(C2CC(=O)Oc3c(C(CCN4CCCCC4)c4ccc(N(C)C)cc4)c(OC)cc(OC)c32)cc1 (stereo not drawn) | 0% | i | -58* | -20% | -15% | -3
CC(C(=O)N1CCCc2c1c(=O)oc1ccc(O)cc21)N1CCc2ccccc2C1 (stereo not drawn) | -1% | -11% | -9 | -17% | -48% | -19
